In the supplement of paper PMC11732987, “Enantioselective OTUD7B fragment discovery through chemoproteomics screening and high-throughput optimisation” (Communications Chemistry, 2025):

Experiments:
Assay in all cases: log2 ratio of Biotin-Ahx-Ub-VS probe labelling (fragment/DMSO); higher = less target engagement (more negative = stronger competition), active = hit call of the paper (q ≤ 0.05, log2 ratio ≤ -1)
Settings in all cases: compound concentration: 200 uM; treatment time: 3 h
[1] = target: T1, USP42 (UniProt Q9H9J4)
T1 sequence (whole entry): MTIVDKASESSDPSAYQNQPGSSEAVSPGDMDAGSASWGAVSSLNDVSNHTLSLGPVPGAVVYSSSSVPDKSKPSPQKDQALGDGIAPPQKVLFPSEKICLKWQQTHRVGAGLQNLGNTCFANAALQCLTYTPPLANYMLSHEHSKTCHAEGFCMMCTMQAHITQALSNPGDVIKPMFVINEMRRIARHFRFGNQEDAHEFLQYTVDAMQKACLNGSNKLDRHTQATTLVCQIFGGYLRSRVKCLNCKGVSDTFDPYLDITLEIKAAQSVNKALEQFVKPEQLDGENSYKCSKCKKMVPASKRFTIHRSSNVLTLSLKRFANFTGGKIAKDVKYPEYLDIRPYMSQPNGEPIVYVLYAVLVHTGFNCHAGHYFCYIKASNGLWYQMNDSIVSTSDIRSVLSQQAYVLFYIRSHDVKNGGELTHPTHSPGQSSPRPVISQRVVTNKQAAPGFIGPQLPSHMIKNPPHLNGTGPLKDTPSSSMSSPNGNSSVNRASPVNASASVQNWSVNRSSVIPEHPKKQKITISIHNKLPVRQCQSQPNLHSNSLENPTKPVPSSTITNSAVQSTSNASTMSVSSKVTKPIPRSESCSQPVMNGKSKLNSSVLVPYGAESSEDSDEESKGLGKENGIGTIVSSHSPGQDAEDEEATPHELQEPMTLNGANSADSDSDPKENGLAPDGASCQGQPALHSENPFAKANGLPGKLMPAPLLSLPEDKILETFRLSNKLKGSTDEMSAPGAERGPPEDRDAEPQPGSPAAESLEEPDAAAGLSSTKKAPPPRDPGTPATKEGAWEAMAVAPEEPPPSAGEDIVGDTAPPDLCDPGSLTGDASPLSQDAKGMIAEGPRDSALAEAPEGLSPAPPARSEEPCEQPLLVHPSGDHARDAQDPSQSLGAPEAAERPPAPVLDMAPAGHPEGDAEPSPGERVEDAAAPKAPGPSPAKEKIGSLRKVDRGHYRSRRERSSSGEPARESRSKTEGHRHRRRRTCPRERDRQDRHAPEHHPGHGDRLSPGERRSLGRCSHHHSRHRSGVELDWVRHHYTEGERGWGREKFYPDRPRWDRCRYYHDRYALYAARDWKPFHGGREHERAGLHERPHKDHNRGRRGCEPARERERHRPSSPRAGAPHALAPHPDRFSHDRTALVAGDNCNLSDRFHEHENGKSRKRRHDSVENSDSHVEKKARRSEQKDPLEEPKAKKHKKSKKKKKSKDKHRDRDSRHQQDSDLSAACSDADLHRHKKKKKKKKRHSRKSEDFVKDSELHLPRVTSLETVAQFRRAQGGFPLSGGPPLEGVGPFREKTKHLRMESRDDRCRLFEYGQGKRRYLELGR
Outline: (§1)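 In triplicate, 495 µg of HEK293T lysate per sample was incubated with fragment at 200 µM or vehicle for 3 h. Biotin-Ahx-Ub-VS was then added to 0.5 µM final for 1 h, and labelled DUBs were captured with NeutrAvidin, digested with LysC and trypsin, and measured by diaPASEF LC-MS/MS. Data are average log2 fragment/vehicle ratios by unpaired t-test from global-median-normalised Spectronaut label-free quantities, restricted to proteins with ≥2 unique peptides.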

[2] = target: USP46 (UniProt P62068)
Outline: as §1

[3] = target: T2, USP47 (UniProt Q96K76)
T2 sequence (whole entry): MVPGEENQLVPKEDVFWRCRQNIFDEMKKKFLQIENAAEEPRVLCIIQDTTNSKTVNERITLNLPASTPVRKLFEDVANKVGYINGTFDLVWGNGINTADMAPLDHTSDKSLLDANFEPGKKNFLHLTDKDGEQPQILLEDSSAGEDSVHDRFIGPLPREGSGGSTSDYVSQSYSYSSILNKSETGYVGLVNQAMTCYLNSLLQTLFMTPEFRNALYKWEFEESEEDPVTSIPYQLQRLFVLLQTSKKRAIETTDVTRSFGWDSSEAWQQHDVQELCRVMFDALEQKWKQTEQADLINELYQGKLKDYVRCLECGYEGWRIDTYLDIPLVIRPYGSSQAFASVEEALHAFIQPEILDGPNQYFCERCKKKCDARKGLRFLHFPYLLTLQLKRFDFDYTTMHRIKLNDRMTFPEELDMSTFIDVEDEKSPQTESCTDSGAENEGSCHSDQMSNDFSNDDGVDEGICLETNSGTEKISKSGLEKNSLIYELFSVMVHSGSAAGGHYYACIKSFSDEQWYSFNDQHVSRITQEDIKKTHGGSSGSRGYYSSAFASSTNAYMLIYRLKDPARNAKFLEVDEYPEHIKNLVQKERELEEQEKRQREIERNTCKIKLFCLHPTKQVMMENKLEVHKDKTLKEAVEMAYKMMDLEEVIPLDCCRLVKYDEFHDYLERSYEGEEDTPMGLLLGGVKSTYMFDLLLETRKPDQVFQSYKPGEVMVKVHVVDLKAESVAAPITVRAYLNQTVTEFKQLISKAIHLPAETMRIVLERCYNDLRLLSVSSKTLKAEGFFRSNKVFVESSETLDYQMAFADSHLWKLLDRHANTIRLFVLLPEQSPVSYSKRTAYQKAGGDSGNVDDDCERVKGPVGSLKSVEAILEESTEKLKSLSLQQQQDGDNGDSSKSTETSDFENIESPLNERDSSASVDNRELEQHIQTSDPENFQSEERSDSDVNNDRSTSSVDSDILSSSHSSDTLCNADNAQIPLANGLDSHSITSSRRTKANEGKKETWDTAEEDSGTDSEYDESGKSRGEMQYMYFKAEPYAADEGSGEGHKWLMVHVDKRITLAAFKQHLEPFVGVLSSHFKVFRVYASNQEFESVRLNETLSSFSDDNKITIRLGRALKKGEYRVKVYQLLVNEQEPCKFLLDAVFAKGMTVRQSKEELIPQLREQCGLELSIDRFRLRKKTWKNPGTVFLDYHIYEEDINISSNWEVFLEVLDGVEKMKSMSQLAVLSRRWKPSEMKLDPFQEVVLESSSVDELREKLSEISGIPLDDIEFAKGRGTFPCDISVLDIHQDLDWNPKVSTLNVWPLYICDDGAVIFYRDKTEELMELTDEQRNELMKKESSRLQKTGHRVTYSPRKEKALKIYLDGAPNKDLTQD
Outline: as §1

[4] = target: T3, USP48 (UniProt Q86UV5)
T3 sequence (whole entry): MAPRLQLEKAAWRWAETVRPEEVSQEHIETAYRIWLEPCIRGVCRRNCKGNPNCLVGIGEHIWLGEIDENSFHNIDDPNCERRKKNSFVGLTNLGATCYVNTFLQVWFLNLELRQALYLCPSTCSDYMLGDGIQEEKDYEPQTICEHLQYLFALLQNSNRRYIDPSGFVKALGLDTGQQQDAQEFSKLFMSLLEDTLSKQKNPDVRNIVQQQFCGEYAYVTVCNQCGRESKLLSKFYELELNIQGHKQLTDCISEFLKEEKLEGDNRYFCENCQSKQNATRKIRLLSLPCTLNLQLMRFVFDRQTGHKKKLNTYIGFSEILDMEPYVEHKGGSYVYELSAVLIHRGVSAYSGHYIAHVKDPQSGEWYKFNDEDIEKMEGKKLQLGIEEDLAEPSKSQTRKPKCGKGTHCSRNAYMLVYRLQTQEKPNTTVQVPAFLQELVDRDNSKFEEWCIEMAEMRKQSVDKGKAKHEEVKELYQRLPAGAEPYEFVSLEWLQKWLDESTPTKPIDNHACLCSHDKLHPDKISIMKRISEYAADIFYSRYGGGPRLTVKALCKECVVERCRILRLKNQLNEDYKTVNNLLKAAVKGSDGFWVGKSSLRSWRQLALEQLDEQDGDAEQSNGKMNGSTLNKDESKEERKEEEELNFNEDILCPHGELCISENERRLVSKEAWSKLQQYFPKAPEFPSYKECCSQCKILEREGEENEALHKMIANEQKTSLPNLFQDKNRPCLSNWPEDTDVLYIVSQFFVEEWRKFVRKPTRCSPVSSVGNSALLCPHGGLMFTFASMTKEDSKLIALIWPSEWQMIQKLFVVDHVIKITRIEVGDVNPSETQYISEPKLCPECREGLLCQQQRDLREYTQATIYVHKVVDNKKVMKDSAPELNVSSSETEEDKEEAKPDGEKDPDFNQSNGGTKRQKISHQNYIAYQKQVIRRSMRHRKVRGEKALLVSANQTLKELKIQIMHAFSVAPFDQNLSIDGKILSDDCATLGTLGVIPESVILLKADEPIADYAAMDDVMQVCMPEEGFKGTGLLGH
Outline: as §1

[5] = target: T4, USP5 (UniProt P45974)
T4 sequence (whole entry): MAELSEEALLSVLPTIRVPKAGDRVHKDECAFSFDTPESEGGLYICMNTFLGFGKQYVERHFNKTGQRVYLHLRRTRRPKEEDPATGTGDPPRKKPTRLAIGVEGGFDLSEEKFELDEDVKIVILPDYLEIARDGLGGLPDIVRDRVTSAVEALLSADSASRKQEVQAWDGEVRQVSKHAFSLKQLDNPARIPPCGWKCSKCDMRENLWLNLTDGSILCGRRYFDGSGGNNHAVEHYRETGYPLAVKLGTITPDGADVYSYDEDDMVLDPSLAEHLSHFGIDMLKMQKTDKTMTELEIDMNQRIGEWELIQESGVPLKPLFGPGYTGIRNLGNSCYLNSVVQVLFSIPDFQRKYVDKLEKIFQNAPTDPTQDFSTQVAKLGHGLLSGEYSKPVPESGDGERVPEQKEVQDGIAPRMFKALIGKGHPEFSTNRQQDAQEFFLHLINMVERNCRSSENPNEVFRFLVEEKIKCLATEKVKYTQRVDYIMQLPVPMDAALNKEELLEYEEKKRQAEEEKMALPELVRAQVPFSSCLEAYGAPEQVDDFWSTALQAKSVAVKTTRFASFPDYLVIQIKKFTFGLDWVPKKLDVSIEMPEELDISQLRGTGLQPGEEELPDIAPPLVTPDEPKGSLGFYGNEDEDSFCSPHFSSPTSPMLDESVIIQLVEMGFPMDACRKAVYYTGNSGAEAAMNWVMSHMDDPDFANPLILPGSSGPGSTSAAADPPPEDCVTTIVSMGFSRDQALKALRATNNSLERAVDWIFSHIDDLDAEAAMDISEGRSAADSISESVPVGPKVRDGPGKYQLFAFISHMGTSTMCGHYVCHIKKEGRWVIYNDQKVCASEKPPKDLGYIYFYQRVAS
Outline: as §1

[6] = target: USP54 (UniProt Q70EL1)
Outline: as §1

[7] = target: USP7 (UniProt Q93009)
Outline: as §1

[8] = target: T5, USP8 (UniProt P40818)
T5 sequence (whole entry): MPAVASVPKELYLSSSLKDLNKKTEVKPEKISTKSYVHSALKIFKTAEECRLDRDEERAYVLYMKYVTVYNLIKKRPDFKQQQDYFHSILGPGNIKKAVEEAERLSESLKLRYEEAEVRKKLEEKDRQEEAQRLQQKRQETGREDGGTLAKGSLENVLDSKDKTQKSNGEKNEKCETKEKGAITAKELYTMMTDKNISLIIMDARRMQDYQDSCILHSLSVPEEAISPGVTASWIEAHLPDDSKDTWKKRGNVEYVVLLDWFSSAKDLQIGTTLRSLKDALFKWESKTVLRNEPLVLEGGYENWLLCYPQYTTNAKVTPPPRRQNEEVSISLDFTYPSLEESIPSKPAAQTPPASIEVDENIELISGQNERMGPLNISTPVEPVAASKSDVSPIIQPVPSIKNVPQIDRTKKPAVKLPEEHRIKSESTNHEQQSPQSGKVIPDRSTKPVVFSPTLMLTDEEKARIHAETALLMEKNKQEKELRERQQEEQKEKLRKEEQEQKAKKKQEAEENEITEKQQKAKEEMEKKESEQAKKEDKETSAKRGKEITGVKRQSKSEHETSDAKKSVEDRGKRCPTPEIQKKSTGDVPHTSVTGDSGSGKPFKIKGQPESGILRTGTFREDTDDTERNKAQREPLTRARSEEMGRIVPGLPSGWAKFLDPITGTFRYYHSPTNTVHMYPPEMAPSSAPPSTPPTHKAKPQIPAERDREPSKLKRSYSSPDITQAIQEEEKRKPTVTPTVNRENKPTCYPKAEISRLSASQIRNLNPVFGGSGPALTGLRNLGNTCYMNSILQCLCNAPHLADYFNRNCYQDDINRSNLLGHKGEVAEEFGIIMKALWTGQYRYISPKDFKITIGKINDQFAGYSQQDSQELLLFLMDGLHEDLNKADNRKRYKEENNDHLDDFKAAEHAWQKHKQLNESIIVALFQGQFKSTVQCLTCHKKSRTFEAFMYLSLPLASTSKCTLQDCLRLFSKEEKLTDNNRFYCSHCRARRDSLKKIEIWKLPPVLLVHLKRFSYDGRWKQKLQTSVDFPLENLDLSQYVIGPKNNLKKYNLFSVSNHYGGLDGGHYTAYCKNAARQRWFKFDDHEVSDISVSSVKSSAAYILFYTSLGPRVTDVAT
Outline: as §1

Measured: log2 ratio of Biotin-Ahx-Ub-VS probe labelling

Sequence of USP54 (Q70EL1 whole entry): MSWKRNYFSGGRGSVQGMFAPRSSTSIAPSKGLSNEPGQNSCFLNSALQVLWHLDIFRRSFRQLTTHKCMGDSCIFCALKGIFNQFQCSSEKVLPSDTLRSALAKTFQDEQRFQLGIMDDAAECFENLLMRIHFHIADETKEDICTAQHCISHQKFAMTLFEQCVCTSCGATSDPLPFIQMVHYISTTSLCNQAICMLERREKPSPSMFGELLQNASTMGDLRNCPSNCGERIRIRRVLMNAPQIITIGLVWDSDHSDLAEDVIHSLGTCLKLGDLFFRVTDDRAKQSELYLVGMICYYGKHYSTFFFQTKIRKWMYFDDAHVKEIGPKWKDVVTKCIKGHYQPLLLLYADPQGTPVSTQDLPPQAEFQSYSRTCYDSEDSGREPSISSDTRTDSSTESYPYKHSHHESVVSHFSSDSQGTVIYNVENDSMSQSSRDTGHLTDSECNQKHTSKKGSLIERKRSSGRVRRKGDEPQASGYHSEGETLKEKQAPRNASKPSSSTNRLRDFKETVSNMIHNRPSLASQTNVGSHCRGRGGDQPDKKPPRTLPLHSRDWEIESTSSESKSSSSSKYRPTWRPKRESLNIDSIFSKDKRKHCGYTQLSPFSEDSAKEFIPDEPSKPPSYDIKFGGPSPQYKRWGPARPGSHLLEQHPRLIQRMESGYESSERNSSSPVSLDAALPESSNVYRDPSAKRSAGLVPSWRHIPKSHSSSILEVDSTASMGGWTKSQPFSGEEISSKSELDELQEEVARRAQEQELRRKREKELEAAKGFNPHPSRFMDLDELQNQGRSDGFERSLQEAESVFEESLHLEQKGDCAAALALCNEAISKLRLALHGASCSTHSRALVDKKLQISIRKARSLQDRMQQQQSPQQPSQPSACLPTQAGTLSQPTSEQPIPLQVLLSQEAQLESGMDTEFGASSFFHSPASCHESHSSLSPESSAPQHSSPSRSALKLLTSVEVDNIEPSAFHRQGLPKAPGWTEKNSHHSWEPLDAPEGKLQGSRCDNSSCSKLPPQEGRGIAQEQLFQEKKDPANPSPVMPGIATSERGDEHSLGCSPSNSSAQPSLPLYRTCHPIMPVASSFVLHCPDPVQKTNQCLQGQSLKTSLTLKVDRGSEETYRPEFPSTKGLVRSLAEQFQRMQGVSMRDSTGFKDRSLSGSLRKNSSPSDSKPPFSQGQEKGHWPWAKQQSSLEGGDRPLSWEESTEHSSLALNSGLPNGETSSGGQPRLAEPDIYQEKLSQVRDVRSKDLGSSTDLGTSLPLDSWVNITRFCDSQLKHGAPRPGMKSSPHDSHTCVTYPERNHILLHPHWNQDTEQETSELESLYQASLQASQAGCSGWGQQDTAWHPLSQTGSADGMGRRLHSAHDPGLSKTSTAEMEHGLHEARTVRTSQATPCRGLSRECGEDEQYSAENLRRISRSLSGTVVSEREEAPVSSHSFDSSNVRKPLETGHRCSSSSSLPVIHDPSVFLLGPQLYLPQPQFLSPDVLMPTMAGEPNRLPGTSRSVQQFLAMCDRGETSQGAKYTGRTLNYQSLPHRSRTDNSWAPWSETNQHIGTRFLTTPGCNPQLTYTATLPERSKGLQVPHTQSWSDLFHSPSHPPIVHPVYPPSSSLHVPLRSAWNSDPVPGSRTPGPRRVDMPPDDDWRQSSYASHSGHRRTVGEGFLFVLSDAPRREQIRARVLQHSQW
Sequence of USP46 (P62068 whole entry): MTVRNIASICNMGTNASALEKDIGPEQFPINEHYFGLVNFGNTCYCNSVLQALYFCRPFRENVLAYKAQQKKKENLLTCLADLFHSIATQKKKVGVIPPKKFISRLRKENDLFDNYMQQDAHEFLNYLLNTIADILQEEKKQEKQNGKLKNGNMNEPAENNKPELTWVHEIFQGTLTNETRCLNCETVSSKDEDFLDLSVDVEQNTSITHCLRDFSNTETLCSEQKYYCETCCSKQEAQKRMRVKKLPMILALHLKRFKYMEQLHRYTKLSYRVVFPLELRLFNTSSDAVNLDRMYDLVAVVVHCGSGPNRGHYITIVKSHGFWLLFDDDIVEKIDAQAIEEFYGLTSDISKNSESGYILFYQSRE
Sequence of USP7 (Q93009 whole entry, looked up): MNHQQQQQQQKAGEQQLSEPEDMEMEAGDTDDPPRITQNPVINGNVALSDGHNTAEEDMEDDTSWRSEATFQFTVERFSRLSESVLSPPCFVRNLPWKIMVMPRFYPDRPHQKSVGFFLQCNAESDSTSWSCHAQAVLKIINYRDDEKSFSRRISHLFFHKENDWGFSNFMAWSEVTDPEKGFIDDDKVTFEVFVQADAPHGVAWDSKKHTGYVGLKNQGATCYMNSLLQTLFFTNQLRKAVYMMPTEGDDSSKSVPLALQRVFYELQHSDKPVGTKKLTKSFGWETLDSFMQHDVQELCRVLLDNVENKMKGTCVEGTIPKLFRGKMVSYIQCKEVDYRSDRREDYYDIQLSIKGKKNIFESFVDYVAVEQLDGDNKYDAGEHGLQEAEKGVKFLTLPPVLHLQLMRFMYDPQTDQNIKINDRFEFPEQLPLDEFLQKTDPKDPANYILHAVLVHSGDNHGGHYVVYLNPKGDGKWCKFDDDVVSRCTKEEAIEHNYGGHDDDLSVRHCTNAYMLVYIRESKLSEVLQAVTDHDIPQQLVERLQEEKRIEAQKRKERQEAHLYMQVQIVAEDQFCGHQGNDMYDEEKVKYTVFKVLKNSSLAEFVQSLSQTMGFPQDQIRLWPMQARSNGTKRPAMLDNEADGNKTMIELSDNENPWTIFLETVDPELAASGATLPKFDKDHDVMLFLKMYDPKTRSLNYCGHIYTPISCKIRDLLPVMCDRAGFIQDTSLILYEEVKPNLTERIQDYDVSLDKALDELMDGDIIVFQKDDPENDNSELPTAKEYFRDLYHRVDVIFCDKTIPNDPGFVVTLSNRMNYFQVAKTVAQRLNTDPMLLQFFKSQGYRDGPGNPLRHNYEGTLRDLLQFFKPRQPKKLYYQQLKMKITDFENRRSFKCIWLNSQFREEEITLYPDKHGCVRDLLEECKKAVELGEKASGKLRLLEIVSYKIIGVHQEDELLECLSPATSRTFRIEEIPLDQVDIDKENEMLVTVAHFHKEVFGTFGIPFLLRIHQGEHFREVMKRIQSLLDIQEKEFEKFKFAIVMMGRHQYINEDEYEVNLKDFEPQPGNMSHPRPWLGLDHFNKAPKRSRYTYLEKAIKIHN

O=C(CCl)NCc1noc(C2CC2)n1
inactive: [1] -0.112 | [2] -0.0864 | [3] -0.0714 | [4] -0.135 | [5] -0.183 | [6] 1.02 | [7] -0.262 | [8] -0.421
